Source: PubChem BioAssay (NCATS)
Where “and” joins values, the source holds several entries; their conditions need not be identical. Equal entries are not always repeated. Results filed as inconclusive are left out. A call without a number means that no potency is given here. Calls of active or inactive are those of the source. Calls come from the whole dose curve; as a rule, active = well fitted curve in the direction sought with a large enough effect; inconclusive = small, poorly fitted or top-dose-only effect, or another doubt; inactive = no such curve, though single readings can be large; an effect the other way counts as inactive or inconclusive.

Key:
[1] = system: MCC-13; assay: qHTS assay to identify novel small-molecules to repurpose for Merkel cell carcinoma treatment (AID 1296009); conditions: MCC and control cell lines, CellTiter-Glo viability, 72 h; series mostly up to 46 µM; note: nearly all actives have a fitted effect of over 60% in size; note: potency is the fitted concentration of half-maximal effect
Outline: (§1)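 Viability readout: ATP luminescence (CellTiter-Glo) after 72 hr drug exposure at 37 degree celsius. Dose-response format was 8 points for NPC and 11 points for MIPE; data normalized to in-plate controls.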

[2] = system: MCC-26; assay: as above; conditions: MCC and control cell lines, CellTiter-Glo viability, 72 h; series mostly up to 46 µM
Outline: as §1

[3] = system: MKL-1; assay: as above; conditions: MCC and control cell lines, CellTiter-Glo viability, 72 h; series mostly up to 46 µM
Outline: as §1

[4] = system: MKL-2; assay: as above; conditions: MCC and control cell lines, CellTiter-Glo viability, 72 h; series mostly up to 46 µM
Outline: as §1

[5] = system: UISO; assay: as above; conditions: MCC and control cell lines, CellTiter-Glo viability, 72 h; series mostly up to 46 µM
Outline: as §1

[6] = system: WaGa; assay: as above; conditions: MCC and control cell lines, CellTiter-Glo viability, 72 h; series mostly up to 46 µM
Outline: as §1

[7] = system: C33A; assay: Primary qHTS to identify gynecologic anti-cancer compounds using libraries of approved drugs and bioactive compounds (AID 1345084); conditions: Gynecologic cancer cell panel viability, ATPlite luminescence, 48 h; series mostly up to 57.5 µM; note: nearly all actives have a fitted effect of over 55% in size
Outline: (§2)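 Cell viability after 48 h drug treatment, ATPlite luminescence readout; five doses.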

[8] = system: CASKI; assay: as above; conditions: Gynecologic cancer cell panel viability, ATPlite luminescence, 48 h; series mostly up to 57.5 µM
Outline: as §2

[9] = system: CAOV3; assay: as above; conditions: Gynecologic cancer cell panel viability, ATPlite luminescence, 48 h; series mostly up to 57.5 µM
Outline: as §2

[10] = system: NIH3T3; assay: qHTS assay to identify novel small-molecules to repurpose for Merkel cell carcinoma treatment (AID 1296009); conditions: MCC and control cell lines, CellTiter-Glo viability, 72 h; at 44.8 µM (top of the series) unless noted; note: nearly all actives have a fitted effect of over 60% in size; note: potency is the fitted concentration of half-maximal effect
Outline: as §1

SMILES | Potency [1] | Potency [2] | Potency [3] | Potency [4] | Potency [5] | Potency [6] | Potency [7] | Potency [8] | Potency [9] | outcome [10]
CCN(CC)CCOc1ccc(Cc2ccccc2)cc1 | inactive | inactive | inactive | inactive | inactive | inactive | inactive | inactive |  | 
CC1Cc2ccccc2N1NC(=O)c1ccc(Cl)c(S(N)(=O)=O)c1 (centres undefined) | inactive | inactive | inactive | inactive | inactive | inactive | inactive | inactive |  | 
Cc1ccc(Nc2nccc(N(C)c3ccc4c(C)n(C)nc4c3)n2)cc1S(N)(=O)=O | inactive | inactive | inactive | inactive | inactive | inactive | inactive | inactive |  | 
Clc1ccc2c(N3CCN(CCCN4CCN(c5ccnc6cc(Cl)ccc56)CC4)CC3)ccnc2c1 | inactive | inactive | inactive | inactive | inactive | inactive |  |  |  | 
Cn1c(NCCN(CCO)CCCc2ccc([N+](=O)[O-])cc2)cc(=O)n(C)c1=O | inactive | inactive | inactive | inactive | inactive | inactive | inactive | inactive | inactive | 
COc1cc2c(N3CCN(C(=O)Nc4ccc(OC(C)C)cc4)CC3)ncnc2cc1OCCCN1CCCCC1 | inactive | inactive | inactive | inactive | inactive | inactive | inactive | inactive |  | 
Cc1ccc(C)c(OCCCC(C)(C)C(=O)O)c1 | inactive | inactive | inactive | inactive | inactive | inactive | inactive | inactive |  | 
Cc1cc(=O)oc2cc(O)ccc12 | inactive | inactive | inactive | inactive | inactive | inactive | inactive | inactive |  | 
CS(=O)(=O)OCCCCOS(C)(=O)=O | inactive | inactive | inactive | inactive | inactive | inactive | inactive | inactive | inactive | 
COC(=O)C1=C(C)NC(C)=C(C(=O)OC(C)C)C1c1cccc2nonc12 (centres undefined) | inactive | inactive | inactive | inactive | inactive | inactive | inactive | inactive | inactive | 
CN(C)CCc1c[nH]c2ccc(Cn3cncn3)cc12 | inactive |  | inactive | inactive | inactive | inactive |  |  |  | 
NC(=NCc1ccccc1)NC(=O)c1nc(Cl)c(N)nc1N | inactive | inactive | inactive |  | inactive | inactive |  |  |  | 
O=C(NCCO[N+](=O)[O-])c1cccnc1 | inactive |  | inactive | inactive | inactive | inactive | inactive | inactive |  | inactive
COc1cc2c(cc1OC)C1CC(=O)C(CC(C)C)CN1CC2 (centres undefined) | inactive |  | inactive | inactive | inactive | inactive |  |  |  | inactive
Cc1ccc(C(=O)c2cc(O)c(O)c([N+](=O)[O-])c2)cc1 | inactive | inactive | inactive |  | inactive | inactive | inactive | inactive | inactive | 
O=C(CCc1ccc(O)cc1)c1c(O)cc(O)cc1O | inactive |  | 9.35 µM (active) | 4.69 µM (active) |  | 5.9 µM (active) |  |  |  | inactive
CC(C)[N+]1(C)[C@@H]2CC[C@H]1CC(OC(=O)C(CO)c1ccccc1)C2 (some centres undefined) | inactive | inactive | inactive |  | inactive | 18.7 µM (active) |  |  |  | inactive
CCOC(=O)c1c(C)n(C)c2ccc(O)cc12 | inactive |  | inactive | inactive | inactive | inactive | inactive | inactive |  | inactive
O=C1c2ccccc2-c2n[nH]c3cccc1c23 | inactive | inactive | 3.32 µM (active) |  |  | 2.64 µM (active) |  |  |  | 
Oc1ccc2ccccc2c1SSc1c(O)ccc2ccccc12 | inactive | inactive |  | 20.9 µM (active) |  |  |  |  |  | inactive
CCCCCCCCOc1ccccc1C(=O)Nc1ccc(C(=O)OCC[N+](C)(CC)CC)cc1 | inactive | inactive |  | 16.6 µM (active) and 5.96 µM (active) | 15 µM (active) | 29.9 µM (active) | inactive |  |  | 
Cc1nc2n(c(=O)c1CCN1CCC(c3noc4cc(F)ccc34)CC1)CCCC2 | inactive | inactive | inactive | inactive | inactive | inactive |  | inactive |  | 
CN1CCC(=C2c3ccccc3CCc3sccc32)CC1 | inactive | inactive | inactive |  | inactive | inactive |  | inactive |  | inactive
CNC[C@@H](O)[C@@H](O)[C@H](O)[C@H](O)CO | inactive |  | inactive | inactive | inactive | inactive |  |  |  | inactive
O=c1ccc2ccc(O)c(O)c2o1 | inactive | inactive |  |  | inactive |  |  |  |  | 
CN(C)[C@@H](CCOc1cccc2ccccc12)c1ccccc1 | inactive | inactive | inactive |  | inactive |  | inactive | inactive |  | 
OC(CN1CCN(c2cccc(Cl)c2)CC1)C(c1ccccc1)c1ccccc1 (centres undefined) | inactive | inactive | inactive |  | inactive | inactive | inactive | inactive | inactive | inactive
